Viability and inhibition data for 39 molecules are collected here from PubChem BioAssay.

Each structure is given as a SMILES string. Records with an inconclusive call do not appear. The source made the active and inactive calls.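 The calls were made as follows, unless noted: active = viability at or below 27.92% in each of two runs, the all-compound median minus 4 SD; inconclusive = no clear call, values can overlap the other calls; inactive = the rest.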

One assay is described as follows: viability of PTEN-null HCT116 cells – cell-based, HCT116 clonal line, CellTiter-Glo, pilot screen (AID 824).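 Also: 0% = 20 µM Hyamine control and 100% = vehicle cell control.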 Conditions: HCT116 PTEN-deleted viability, 60 h, at 10 µM, active compounds read low.
As to `COc1cc(OC)c(NC2c3ccccc3C(=O)N2c2cc(C)ccn2)cc1Cl` (stereo not drawn), the viability is 84.2% (inactive).
With `CC(=O)Nc1ccc(NC(=O)CSc2nccn2Cc2ccccc2)cc1`, the viability is 88.8% (inactive).
With `CCn1c(C(=O)NC(C)c2ccc3c(c2)OCCO3)cc2sccc21` (stereo not drawn), the viability is 82% (inactive).
For the molecule `Cn1c(Cn2c(=O)sc3ccccc32)nnc1SCC(=O)N1CCCC1`, the viability is 99.3% (inactive).
With `CN1CCc2c(sc3c2C(=O)NC(c2ccc(-c4cccc(Cl)c4)o2)N3)C1` (stereo not drawn), the viability is 87.7% (inactive).
With `NC(=O)C1CCN(CCCNC2CC(=O)N(Cc3ccc(N4CCCC4=O)cc3)C2=O)CC1` (stereo not drawn), the viability is 98.7% (inactive).
On to `O=C(NCCN1CCOCC1)c1ccc2c(c1)N(Cc1ccccc1)CCS2`, for which the viability was 94.5% (inactive).
Still for that read-out and setting: under `COc1ccc(C2C(C(=O)N3CCN(c4ccccc4)CC3)c3ccccc3C(=O)N2C)cc1OC` (stereo not drawn) stands 99.3% (inactive); under `CC(=O)Nc1ccc(S(=O)(=O)N2CCN(c3cc(C)ccc3C)CC2)cc1`, 79.3% (inactive).
As to `COc1ccccc1NC(=O)CSc1ncn[nH]1`, the viability was 101% (inactive).
Take `Cc1ccc(/C=N/n2c(C)nnc2C)cc1`: the viability is 99.1% (inactive).
As for `C=CCSC1=C(C#N)C(c2ccc(C(C)C)cc2)CC(=O)N1` (stereo not drawn), the viability was 96.3% (inactive).
Regarding `COc1ccccc1NC(=O)C1=C(C)Nc2nnnn2C1c1cccc(C)c1` (stereo not drawn), the viability was 80.8% (inactive).
As to `CC(C)N1C(=O)CCC1C(=O)N1CCN(c2ccccn2)CC1` (stereo not drawn), the viability is 103% (inactive).
`Cc1ccc(Cl)cc1N1CCN(C(=O)C2CCC(=O)N2C(C)C)CC1` (stereo not drawn): the viability is 85.8% (inactive).
As to `COc1ccc(Cl)cc1S(=O)(=O)n1ccnc1C(C)C`, the viability is 93.3% (inactive).
For the molecule `COc1ccc(N2C(=O)CC(c3ccc(OC(C)C)cc3)C2=O)cc1` (stereo not drawn), the viability was 104% (inactive).
Regarding `COC(=O)CN1C(=O)C(O)(CC(=O)c2cccc(Br)c2)c2ccccc21` (stereo not drawn), the viability is 86.9% (inactive).
Regarding `O=C1C(=O)N(CCCn2ccnc2)C(c2cccnc2)/C1=C(/O)c1ccc(Cl)cc1` (stereo not drawn), the viability was 98.6% (inactive).
The same measure, in the same setting: under `CCc1ccccc1S(=O)(=O)Cc1ccc(C(=O)N2CCN(c3ccccn3)CC2)o1` stands 78% (inactive).
`O=C(NC1CCCc2ccccc21)c1cccnc1` (stereo not drawn): the viability is 93% (inactive).
Turning to `Brc1ccc(-c2noc(CCc3ccccc3)n2)o1`, the viability is 96.9% (inactive).
Still for that read-out and setting: under `COc1cc2c(cc1OC)CN(Cc1cccs1)CC2` stands 90% (inactive); under `Cc1ccc(C)c(NC(=O)CS(=O)(=O)c2cn(C)c3ccccc23)c1`, 98.2% (inactive); under `CCOc1ccc(S(=O)(=O)Nc2ccccc2C(=O)NCC2CCCO2)cc1` (stereo not drawn), 95.5% (inactive).
Still for that read-out and setting: under `CN1CCN(CCCNC(=O)c2ccc(CS(=O)(=O)c3ccc(Br)cc3)o2)CC1` stands 90.8% (inactive).
On to `O=C(COC(=O)C1CC(=O)N(C2CCCCC2)C1)c1ccc(F)cc1` (stereo not drawn), for which the viability is 101% (inactive).
For the molecule `C=CCN1C(=O)c2oc3ccccc3c(=O)c2C1c1ccc(O)c(OC)c1` (stereo not drawn), the viability was 95.4% (inactive).
`Cc1ccc(Oc2ccccc2)c(NC=O)c1`: the viability is 90.4% (inactive).
With `Cc1c(C)n(C(=O)CSc2nncn2C)c2ccccc12`, the viability was 98.1% (inactive).
The same measure, in the same setting: under `Cc1ccc(C)c(Cn2c(CN(C)Cc3ccccc3)nc3c2c(=O)n(C)c(=O)n3C)c1` stands 61.5% (inactive).
For `Cc1noc(NS(=O)(=O)c2ccc(NC(=O)CSc3ncccn3)cc2)c1C`, the viability was 95.2% (inactive).
For `C=CCOC(=O)C1=C(C)N(C)C(=O)NC1c1cc2c(cc1Br)OCO2` (stereo not drawn), the viability was 91.8% (inactive).
On to `CCOc1ccccc1Oc1c(C)oc2cc(OC(=O)N3CCOCC3)ccc2c1=O`, for which the viability is 103% (inactive).
Consider `COC(=O)CSc1nc(C)cc(Oc2ccccc2)n1`, for which the viability is 95.8% (inactive).
As for `Cc1noc(C)c1S(=O)(=O)N(CC(=O)N1CCc2ccccc21)c1ccc(C(C)C)cc1`, the viability is 82.5% (inactive).
Regarding `CSc1ccc(Cl)c(C(=O)NCc2ccco2)c1`, the viability is 81.6% (inactive).
For `CSc1nnc(Cn2c(=O)sc3ccccc32)n1-c1ccccc1C`, the viability is 96.7% (inactive).
Consider `CCCC(=O)C1=C(O)C(C(=O)OC)C(C)(C)CC1=Nc1ccccc1` (stereo not drawn), for which the viability was 88.6% (inactive).

A short description of another assay: RAM pathway blockade in budding yeast – dse1pr::URA3 reporter, 5-FOA selection, pilot screen (AID 869;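 active = inhibition over a set limit, the all-compound mean plus 3 SD, in both replicate runs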;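 also: 0% = DMSO wells with no growth and 100% = 10 µM 1-NA-PP1 with full growth; RAM network block rescues cells from 5-FOA so hits raise OD615 growth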). The settings on record: S. cerevisiae dse1pr::URA3 5-FOA growth, OD615, 2 d; at 10 µM; active compounds read high; strain carries analog-sensitive mutant Cbk1 kinase.
As for `COc1cc(OC)c(NC2c3ccccc3C(=O)N2c2cc(C)ccn2)cc1Cl` (stereo not drawn), the inhibition was 0% (inactive).
For the molecule `CC(=O)Nc1ccc(NC(=O)CSc2nccn2Cc2ccccc2)cc1`, the inhibition is -0.265% (inactive).
As for `CCn1c(C(=O)NC(C)c2ccc3c(c2)OCCO3)cc2sccc21` (stereo not drawn), the inhibition was 1.62% (inactive).
For the molecule `Cn1c(Cn2c(=O)sc3ccccc32)nnc1SCC(=O)N1CCCC1`, the inhibition was 1.95% (inactive).
For the molecule `CN1CCc2c(sc3c2C(=O)NC(c2ccc(-c4cccc(Cl)c4)o2)N3)C1` (stereo not drawn), the inhibition was 1.89% (inactive).
Still for that read-out and setting: under `NC(=O)C1CCN(CCCNC2CC(=O)N(Cc3ccc(N4CCCC4=O)cc3)C2=O)CC1` (stereo not drawn) stands 1.15% (inactive); under `O=C(NCCN1CCOCC1)c1ccc2c(c1)N(Cc1ccccc1)CCS2`, 1.02% (inactive); under `COc1ccc(C2C(C(=O)N3CCN(c4ccccc4)CC3)c3ccccc3C(=O)N2C)cc1OC` (stereo not drawn), 1.28% (inactive).
With `CC(=O)Nc1ccc(S(=O)(=O)N2CCN(c3cc(C)ccc3C)CC2)cc1`, the inhibition is 3.58% (inactive).
On the same count and under the same terms, under `COc1ccccc1NC(=O)CSc1ncn[nH]1` stands -0.045% (inactive); under `Cc1ccc(/C=N/n2c(C)nnc2C)cc1`, 0.135% (inactive).
Regarding `C=CCSC1=C(C#N)C(c2ccc(C(C)C)cc2)CC(=O)N1` (stereo not drawn), the inhibition is 0.04% (inactive).
Consider `COc1ccccc1NC(=O)C1=C(C)Nc2nnnn2C1c1cccc(C)c1` (stereo not drawn), for which the inhibition is 3.79% (inactive).
With `CC(C)N1C(=O)CCC1C(=O)N1CCN(c2ccccn2)CC1` (stereo not drawn), the inhibition is 0.845% (inactive).
Turning to `Cc1ccc(Cl)cc1N1CCN(C(=O)C2CCC(=O)N2C(C)C)CC1` (stereo not drawn), the inhibition was -0.505% (inactive).
With `COc1ccc(Cl)cc1S(=O)(=O)n1ccnc1C(C)C`, the inhibition was 1.74% (inactive).
The same measure, in the same setting: under `COc1ccc(N2C(=O)CC(c3ccc(OC(C)C)cc3)C2=O)cc1` (stereo not drawn) stands 1.39% (inactive); under `COC(=O)CN1C(=O)C(O)(CC(=O)c2cccc(Br)c2)c2ccccc21` (stereo not drawn), 1.2% (inactive); under `O=C1C(=O)N(CCCn2ccnc2)C(c2cccnc2)/C1=C(/O)c1ccc(Cl)cc1` (stereo not drawn), 0.905% (inactive).
Take `CCc1ccccc1S(=O)(=O)Cc1ccc(C(=O)N2CCN(c3ccccn3)CC2)o1`: the inhibition was 1.54% (inactive).
`O=C(NC1CCCc2ccccc21)c1cccnc1` (stereo not drawn): the inhibition was 1.98% (inactive).
`Brc1ccc(-c2noc(CCc3ccccc3)n2)o1`: the inhibition is 3.12% (inactive).
Same read-out and setting: under `COc1cc2c(cc1OC)CN(Cc1cccs1)CC2` stands 2.71% (inactive); under `Cc1ccc(C)c(NC(=O)CS(=O)(=O)c2cn(C)c3ccccc23)c1`, 0.025% (inactive); under `CCOc1ccc(S(=O)(=O)Nc2ccccc2C(=O)NCC2CCCO2)cc1` (stereo not drawn), 1.91% (inactive).
Still for that read-out and setting: under `CN1CCN(CCCNC(=O)c2ccc(CS(=O)(=O)c3ccc(Br)cc3)o2)CC1` stands 1.38% (inactive).
Consider `O=C(COC(=O)C1CC(=O)N(C2CCCCC2)C1)c1ccc(F)cc1` (stereo not drawn), for which the inhibition is 0.95% (inactive).
`C=CCN1C(=O)c2oc3ccccc3c(=O)c2C1c1ccc(O)c(OC)c1` (stereo not drawn): the inhibition is 2.72% (inactive).
Regarding `Cc1ccc(Oc2ccccc2)c(NC=O)c1`, the inhibition was -0.085% (inactive).
With `Cc1c(C)n(C(=O)CSc2nncn2C)c2ccccc12`, the inhibition is 0.94% (inactive).
Regarding `Cc1ccc(C)c(Cn2c(CN(C)Cc3ccccc3)nc3c2c(=O)n(C)c(=O)n3C)c1`, the inhibition is 2.2% (inactive).
The same measure, in the same setting: under `Cc1noc(NS(=O)(=O)c2ccc(NC(=O)CSc3ncccn3)cc2)c1C` stands 0.615% (inactive); under `C=CCOC(=O)C1=C(C)N(C)C(=O)NC1c1cc2c(cc1Br)OCO2` (stereo not drawn), 1.38% (inactive).
Take `CCOc1ccccc1Oc1c(C)oc2cc(OC(=O)N3CCOCC3)ccc2c1=O`: the inhibition was 2.8% (inactive).
`COC(=O)CSc1nc(C)cc(Oc2ccccc2)n1`: the inhibition was 1.48% (inactive).
With `Cc1noc(C)c1S(=O)(=O)N(CC(=O)N1CCc2ccccc21)c1ccc(C(C)C)cc1`, the inhibition is 1.3% (inactive).
As for `CSc1ccc(Cl)c(C(=O)NCc2ccco2)c1`, the inhibition was 2.33% (inactive).
On the same count and under the same terms, under `CSc1nnc(Cn2c(=O)sc3ccccc32)n1-c1ccccc1C` stands 1.73% (inactive).
Same read-out and setting: under `CCCC(=O)C1=C(O)C(C(=O)OC)C(C)(C)CC1=Nc1ccccc1` (stereo not drawn) stands 0.685% (inactive).
